FMDV antiviral: foot and mouth disease virus antiviral activity. FMDV antiviral cell-based qHTS. Potency, µM (titrated, usually from 57.9 µM), without a hit: at the highest dose activity change, negative = inhibition, actives largely listed as inhibitors. 410,000 compounds, 1.2% hits; calls by dose curve; tested in HEK293T cells; further: read-out not given here; nearly all actives have a fitted effect of over 45% in size
VACV Venus inh: vaccinia inhibition (Venus reporter); Vaccinia virus Venus reporter expression, fluorescence; Potency, µM (titrated, usually from 36.5 µM), without a hit: at the highest dose activity change, negative = inhibition, usual class: inhibitors; 330,000 compounds, 0.46% hits; AID 720580; calls by dose curve; tested in A549 cells; further: nearly all actives have a fitted effect of over 30% in size
Giardia FBPA inh: Giardia lamblia aldolase inhibition; A8B2U2; purified Giardia FBPA; Potency, µM (series often up to 59.6 µM), for the others: at the top dose activity, negative = inhibition, actives largely listed as inhibitors; 290,000 compounds, 0.71% hits; AID 2451; active means well fitted inhibition curve with a large enough effect; inconclusive means small, poorly fitted or top-dose-only effect, or effect the other way; further: nearly all actives have a fitted effect of over 55% in size
Target sequence (A8B2U2 whole entry, looked up): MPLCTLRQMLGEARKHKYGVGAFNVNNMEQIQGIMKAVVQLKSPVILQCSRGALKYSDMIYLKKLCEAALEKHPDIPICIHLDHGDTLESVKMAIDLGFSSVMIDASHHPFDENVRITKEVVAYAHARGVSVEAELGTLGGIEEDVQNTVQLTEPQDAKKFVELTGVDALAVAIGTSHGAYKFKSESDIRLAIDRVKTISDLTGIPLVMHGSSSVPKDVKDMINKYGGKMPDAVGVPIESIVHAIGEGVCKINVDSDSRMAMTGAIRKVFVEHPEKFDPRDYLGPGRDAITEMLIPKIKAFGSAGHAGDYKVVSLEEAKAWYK
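40 nM FBPA preincubated 10 min at RT with compound (up to 57.5 uM final), then substrate plus GAPDH/TPI/NAD/arsenate coupling and diaphorase/resazurin added. Fluorescence read after 20 min at RT, 525/598 nm.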
VACV mCherry inh: vaccinia inhibition (mCherry reporter); Vaccinia virus mCherry reporter infection, fluorescence; Potency, µM (series often up to 36.5 µM), without a hit: at the top dose activity change, negative = inhibition, actives largely listed as inhibitors; 310,000 compounds, 0.63% hits; AID 720579; calls by dose curve; tested in A549 cells; further: nearly all actives have a fitted effect of over 35% in size
Numbers without * were called inactive; i = inactive; ? = inconclusive; nt = no result shown. The list is not random: actives were taken first. Their share in the collection is about 2.2%. On the % scale 0 is the no-effect control and ±100 the full control effect; potency means the concentration at half of the fitted maximal effect.

SMILES	FMDV antiviral	VACV Venus inh	Giardia FBPA inh	VACV mCherry inh
Cc1cccc2[nH]c3c(N4CCC5(CC4)OCCO5)ncnc3c12	40µM*	nt	-23%	nt
CC(=O)N1/C(=C/c2ccc(N(C)C)cc2)C(=O)c2ccccc21	20µM*	-14%	-10%	-6%
COc1ccccc1-c1c(C(F)(F)F)oc2cc(OS(C)(=O)=O)ccc2c1=O	32µM*	-16%	-4%	-16%
COc1ccccc1CNc1ncnc2ccc(-c3cccc(NS(C)(=O)=O)c3)cc12	-19%	nt	-1%	nt
COC(=O)[C@@H]1CCCN1C(=O)c1cnn(-c2nccc(-c3cc(C)sc3C)n2)c1C1CC1	29%	-11%	nt	i
CC[C@H](C)[C@H](NC(=O)[C@@H](NC(=O)[C@@H](NC(=O)[C@H](CCC(=O)O)NC(=O)[C@H](CCC(=O)O)NC(=O)[C@H](CCC(=O)O)NC(=O)[C@H](C)NC(=O)[C@@H](N)CC(C)C)C(C)C)C(C)C)C(=O)N[C@@H](CCCNC(=N)N)C(=O)N[C@@H](CO)C(=O)N[C@@H](C)C(=O)N[C@@H](CC(N)=O)C(=O)N[C@@H](Cc1ccccc1)C(=O)N[C@H](C(=O)N[C@@H](CC(=O)O)C(=O)N[C@@H](CC(N)=O)C(=O)O)[C@@H](C)O	nt	nt	-2%	nt
Cc1ccc(O)c(N=Cc2ccc(C)s2)c1	29%	-7%	?	i
C/C(CC(=O)NC(C)(C)C)=N\NC(N)=S	15%	?	?	10µM*
C=C1C(=O)OC2C=C(CO)CCC=C(CO)CC(OC(=O)C(C)C)C12 (stereo not drawn)	40µM*	-4%	nt	-3%
Cc1ccn(CCC(=O)NCC2Cc3cc(Cl)cc(-c4ccc5[nH]ccc5c4)c3O2)n1 (stereo not drawn)	-2%	-18%	nt	-23%
COc1ccc(C)cc1NC(C)C(=O)c1c[nH]c2ccccc12 (stereo not drawn)	nt	-20%	nt	-16%
CCCN1CNc2c(c(=O)[nH]c(=S)n2CCc2ccsc2)C1	nt	-14%	nt	-3%
Cc1ccc(S(=O)(=O)/N=C2\C=C(Nc3cccc(C(=O)O)c3)C(=O)c3ccccc32)c(C)c1	?	-24%	?	-13%
O=C(c1cnn2c1NC(=C1CC1)C=C2C(F)F)N1CCc2ccccc21	nt	-21%	nt	-7%
Cc1ccc(C)c(N2CCN(C(=O)CCCN3C(=S)NC(C)(C)CC3C)CC2)c1 (stereo not drawn)	22µM*	-27%	9%	-9%
Cc1c(C(=O)N(C)CC2CCCN(C)C2)cnn1-c1nccc(-c2ccco2)n1 (stereo not drawn)	19%	-9%	nt	-16%
Cc1cc(N2CCN(C(=O)c3ccoc3)CC2)n2nc(-c3ccccc3)cc2n1	?	-13%	nt	?
Clc1cccc(N2CCN(c3c4c(nc5nncn35)CCC4)CC2)c1	22µM*	-28%	nt	?
CN(C)c1nc(C=C(C#N)C#N)c(Cl)n1-c1ccc(F)cc1	14µM*	?	-4%	?
Cc1ccc(S(=O)(=O)NCc2ccc(N3CCN(C(=O)OC(C)(C)C)CC3)cc2)cc1	28µM*	-5%	3%	-12%
CCc1ccc(N2CSC3=C(C#N)C(c4cccs4)CC(=O)N3C2)cc1 (stereo not drawn)	10%	nt	?	nt
Cc1ccc(/C=C2\S/C(=N/S(=O)(=O)c3cccs3)NC2=O)cc1	-4%	nt	28%	nt
CCOc1ccccc1N1CCN(C(=O)c2ccc(Cl)c(S(=O)(=O)N3CCCCC3)c2)CC1	32µM*	-22%	nt	-18%
CN=c1sc2c(n1C)C(=O)c1ccccc1C2=O	?	4µM*	nt	2.8µM*
CCOC(=O)N1CCN(C(=O)COc2cccc3c2CCN(CC)C3=O)CC1	-13%	-15%	0%	i
SMILES	FMDV antiviral	VACV Venus inh	Giardia FBPA inh	VACV mCherry inh
CCOC(=O)[C@@H](C)N(C(=O)OC(C)(C)C)S(=O)(=O)N(Cc1ccccc1)[C@@H](C(=O)OC)C(C)C	nt	-13%	nt	-5%
Cc1ccc(NC(=O)c2ccc(Nc3c([N+](=O)[O-])cc([N+](=O)[O-])cc3[N+](=O)[O-])cc2)cc1	13µM*	?	?	-23%
C[C@@H]1CC[C@@]2(OC1)OC1CC3C4CC=C5CC(O)CCC5(C)C4CCC3(C)C1[C@@H]2C (stereo partly drawn)	-9%	nt	-1%	nt
COc1ccc(C(=O)Nc2ncnc3nc[nH]c23)cc1	nt	-14%	nt	-9%
O=[N+]([O-])c1ccc(N2CCN(S(=O)(=O)c3ccccc3)CC2)cc1NCc1cccnc1	?	18µM*	-14%	nt
CCN(CC)S(=O)(=O)c1ccc(NC(=O)c2ccc(N(C)S(C)(=O)=O)cc2)cc1	4µM*	?	3%	nt
O=[N+]([O-])c1ccc(NN=Cc2cccc([N+](=O)[O-])c2)cc1	-8%	-3%	nt	?
CN(CCOc1ccc(Cl)cc1)C(=O)c1cc(-c2ccco2)nc2ccccc12	35µM*	-14%	nt	i
CCOC(=O)c1c(-c2ccccc2)oc2ccc(OCC(O)CNCCN(C)C)cc12 (stereo not drawn)	?	?	19%	11µM*
O=S(=O)(c1ccc2c(c1)OCCO2)N1CCN(c2nc(-c3ccccc3)nc3ccccc23)CC1	nt	-8%	nt	-8%
COc1ccc(NC(=O)CN2CCN(CC(=O)Nc3ccccc3Cl)CC2)cc1Cl	40µM*	-23%	-10%	i
O=C(O)CCn1cc(/C=C/C(=O)c2ccc(Cl)cc2)c(-c2ccc(Br)cc2)n1	16µM*	-9%	0%	-5%

Screening results: PubChem BioAssay, National Center for Advancing Translational Sciences (NCATS)
